Bioassay records as filed in PubChem BioAssay.
The sample as a whole holds a higher share of hits than the screen did.
Methyltransferases = Primary Screen for Target Class Profiling of Small Molecule Inhibitors of Methyltransferases; 25,000 compounds, 3.9% hits; AID 1745853, 2022; calls only at 40 µM; purified enzyme, MTase-Glo SAH luminescence; hits give low values; call rule not given here
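Each enzyme was assayed with SAM and its substrate. SAH formation detected by MTase-Glo luminescence; single-point 40 uM screen[…].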
The depositor's hits bear a star; i = inactive; + = active, no number; ! = not confirmed by another sample. % is scaled to controls: 0 for no effect and ±100 for the full control effect.

SMILES	Methyltransferases
Nc1ncnc2c1nc(N)n2[C@@H]1O[C@H](CO)[C@@H](O)[C@H]1O	i
COc1cc(Cl)c(C)cc1NS(=O)(=O)c1ccc2c(c1)n(C)c(=O)n2C	i
CCC(C)NC(=O)c1ccc2c(=O)n(C)c3nn(CC(=O)N(C)c4ccc(F)cc4)c(=O)n3c2c1 (stereo not drawn)	i
Cc1ccc(S(=O)(=O)c2nnn3c2nc(NCCC(C)C)c2ccccc23)cc1C	i
CN1C(=O)c2cc(C(=O)NCCCN3CCCCC3)nn2CC1(C)C(=O)NC1CCCCC1 (stereo not drawn)	i
O=C(CCc1nnc2n(CCc3ccccc3)c(=O)c3ccccc3n12)NCc1ccc(F)cc1	i
Cc1ccc(-c2n[nH]n3c2nc(=O)c2ccc(C(=O)NCCc4ccccc4)cc23)cc1	i
Fc1ccc2c(CCNCc3cccc(OCC(F)(F)C(F)F)c3)c[nH]c2c1	+
CC(=O)NCC(=O)N1C2CCC1c1cc(Nc3ncc(C(F)(F)F)c(NC4CCC4)n3)ccc12 (stereo not drawn)	+
CCn1cnnc1CC1CCN(C(=O)C2CCCN(S(=O)(=O)c3ccc4c(c3)oc(=O)n4C)C2)CC1 (stereo not drawn)	i
COc1ccc(OC)c(CN2C(=O)c3cc4ccccc4n3CC2(C)C(=O)NCCC(C)C)c1 (stereo not drawn)	i
O=C(/C=C/c1ccc(O)cc1)O[C@@H]1C[C@@](O)(C(=O)O)C[C@@H](O)[C@@H]1O	i
Cc1ccc(C)c(NC(=O)Cn2c(=O)oc3cc(S(=O)(=O)N4CCCCC4)ccc32)c1	i
COc1cccc(-c2cc(NCc3ccc4c(c3)OCO4)nc(N)n2)c1	+
Cc1noc2c(NCCCn3ccnc3)cc(-c3ccccn3)nc12	i
O=C(O)c1ccc(OC2OC(CO)C(O)C(O)C2O)cc1 (stereo not drawn)	i
Cc1ccc(NS(=O)(=O)c2cc3[nH]c(=O)[nH]c3cc2C)cc1	i
COc1ccc2c(c1)C(CN1CCN(CC(=O)OC(C)(C)C)CC1)=CC(C)(C)O2	i
CC1(C)CCC[C@]2(C)C1CC=C(CO)[C@H]2CC/C(=C/CO)CO (stereo partly drawn)	i
O=C1CCCCN1CCNc1ccc(-c2nc(-c3ccccc3F)no2)cn1	i
COc1cc(/C=C/C(=O)O[C@@H]2C[C@@](O)(C(=O)O)C[C@@H](O)[C@@H]2O)ccc1O	i
CCn1cnnc1CC1CCN(C(=O)c2nccc3ccccc23)C1 (stereo not drawn)	i
Cc1c(-c2ccc3c(c2)OCO3)oc2ccc(C(O)C(C)O)cc12 (stereo not drawn)	i
CCCCN1C(=O)c2cc(C(=O)NCc3ccc(CC)cc3)nn2CC1(C)C(=O)NC1CCCC1 (stereo not drawn)	i
COc1cccc(CN2C(=O)c3cc4sccc4n3CC2(C)C(=O)NC2CCCCCCC2)c1 (stereo not drawn)	i
SMILES	Methyltransferases
Nc1ncnc2c1ncn2[C@@H]1O[C@H](CO)C[C@H]1O	i
CC(C)Cn1c(=O)c2ccc(C(=O)NC3CCCC3)cc2n2c(=O)n(Cc3ccc(F)cc3Cl)nc12	i
CCCn1c(=O)c2ccc(C(=O)NC(C)CC)cc2n2c(=O)n(CC(=O)c3ccc(Cl)cc3)nc12 (stereo not drawn)	i
O=C(O)c1ccc2c(c1)C1C=CCC1C(c1ccc(Cl)cc1)N2 (stereo not drawn)	+
CN(C)CCCc1cc(C(=O)Nc2ccc(-c3ccncc3)cc2)ccc1O	+
C[C@H]1c2cccc(O)c2C(O)=C2C(=O)[C@]3(O)C(O)=C(C(N)=O)C(=O)[C@@H](N(C)C)[C@@H]3[C@@H](O)[C@@H]21	+
CCCN1C(=O)c2c(C(=O)NCCC3=CCCCC3)ncn2CC1(C)C(=O)NCc1ccc(F)cc1 (stereo not drawn)	i
CC1(C(=O)NC2CCCCC2)Cn2nc(-c3ccco3)cc2C(=O)N1Cc1ccccc1Cl (stereo not drawn)	i
CC1(C(=O)NC2CCCC2)Cn2c(ccc2-c2ccccc2)C(=O)N1CCCc1ccccc1 (stereo not drawn)	i
COc1ccc(-c2nc(-c3cc(C(F)(F)F)cc(C(F)(F)F)c3)n(Cc3ccc(C(N)=O)cc3)c2-c2ccc(OC)cc2)cc1	+
CCOC(=O)c1cc2n(n1)CC(C)(C(=O)NCc1ccc(C)cc1)N(c1cc(Cl)ccc1C)C2=O (stereo not drawn)	i
Nc1c(NC/C=C\COc2cc(CN3CCCCC3)ccn2)c(=O)c1=O	+
Cc1ccc(CNC(=O)c2ncn3c2C(=O)N(C2CC2)C(C)(C(=O)NCc2cccc(C)c2)C3)cc1 (stereo not drawn)	i
C=C[C@H]1[C@H](O[C@@H]2O[C@H](CO)[C@@H](O)[C@H](O)[C@H]2O)OC=C(C(=O)OC)[C@H]1C[C@@H]1N[C@H](C(=O)O)Cc2c1[nH]c1ccccc21	i
CC1(C(=O)NC2CCCCC2)Cn2c(nc3ccccc32)C(=O)N1Cc1ccccc1Cl (stereo not drawn)	i
CCN(CC)C(=O)Cn1c(=O)oc2cc(S(=O)(=O)N3CC(C)CC(C)C3)ccc21 (stereo not drawn)	i
N#CC(=C(\N)Sc1ccccc1N)/C(C#N)=C(/N)Sc1ccccc1N	+
COc1cc2c(cc1O)CC[C@@H]1[C@@H]2CC[C@]2(C)[C@@H](O)CC[C@@H]12	+
COc1ccc(Cn2c(=O)c3ccccc3n3c(-c4ccc(O)cc4)nnc23)cc1	i
O=C1CN(Cc2ccc(Cl)cc2)S(=O)(=O)c2ccccc2N1Cc1ccc(F)cc1	i
COc1ccc(NC(=O)COc2ccc(NC(=O)C3CC3)cn2)cc1	i
CC1(C(=O)NC2CCCCCC2)Cn2c(ccc2-c2ccco2)C(=O)N1Cc1ccc2c(c1)OCO2 (stereo not drawn)	i
Cc1cnc(-c2cccnc2)n1C1CCN(S(=O)(=O)c2ccc3c(c2)OCCO3)CC1	i
CC1(C(=O)NC2CCCCC2)Cn2nc(-c3cccs3)cc2C(=O)N1c1cccc(Cl)c1 (stereo not drawn)	i
Cc1cc2c(cc1S(=O)(=O)Nc1ccc(F)c(F)c1)n(C)c(=O)n2C	i
SMILES	Methyltransferases
COc1ccc(OC)c2c1cc1n2CC(C)(C(=O)NC2CCCCC2C)N(Cc2ccccc2)C1=O (stereo not drawn)	i
CCCCN1C(=O)c2ccccc2CC1(C)C(=O)NCc1ccc(Cl)cc1 (stereo not drawn)	i
CCCC1c2cccn2CCN1C(=O)Nc1ccccc1CC (stereo not drawn)	i
OC[C@H](Cc1ccccc1)Nc1nc(Oc2ccc3c(c2)CCC3)nc2c1ncn2Cc1ccc(-c2ccccc2)cc1	+
Cc1cccc([C@H]2Nc3ccc(S(=O)(=O)Nc4cc(C)ccc4C)cc3[C@H]3C=CC[C@H]32)c1	i
CC(C)NC(=O)Cn1nc2n(C)c(=O)c3ccc(C(=O)NC4CCCC4)cc3n2c1=O	i
CCCn1c(=O)c2ccccc2n2c(=O)n(CC(=O)c3ccccc3)nc12	i
Cc1ccc(-c2n[nH]n3c2nc(=O)c2ccc(C(=O)N4CCN(c5cc(C)ccc5C)CC4)cc23)cc1	i
Cc1ccc(CN2CCC(CNc3cc(C4CC(O)C4)ncn3)CC2)o1 (stereo not drawn)	i
